{"source": "PubChem BioAssay (NCATS)", "note": "Records with an inconclusive call do not appear. A number with no mark means an inactive call. The source made the active and inactive calls. Calls follow the shape of the dose curve; as a rule, active = well fitted inhibition curve with a large enough effect; inconclusive = small, poorly fitted or top-dose-only effect; inactive = flat fitted curve, though single readings scatter. % is scaled to controls: 0 for no effect and ±100 for the full control effect; potency is read from the fitted curve at half-maximal effect."}
{"target": "DNA repair nuclease/redox regulator APEX1 (Homo sapiens) (UniProt P27695)", "sequence (P27695 whole entry, looked up)": "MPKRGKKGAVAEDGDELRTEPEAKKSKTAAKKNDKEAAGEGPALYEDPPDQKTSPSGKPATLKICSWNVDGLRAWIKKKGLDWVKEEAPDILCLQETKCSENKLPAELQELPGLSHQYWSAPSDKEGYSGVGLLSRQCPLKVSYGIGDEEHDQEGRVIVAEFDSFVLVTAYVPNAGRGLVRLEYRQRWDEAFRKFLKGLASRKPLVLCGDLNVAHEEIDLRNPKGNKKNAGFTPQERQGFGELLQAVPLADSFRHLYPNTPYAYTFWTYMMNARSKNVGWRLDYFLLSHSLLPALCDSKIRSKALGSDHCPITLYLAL", "assay": "qHTS Validation Assay for Inhibitors of the Human Apurinic/apyrimidinic Endonuclease 1 (APE1) (AID 1705;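 as to activity change, negative = inhibition: TAMRA fluorescence gain over two minutes as APE1 cuts a quenched THF abasic duplex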)", "settings": "purified APE1 endonuclease activity, fluorescence, titration; series mostly up to 57.1 µM; activity change, negative = inhibition: at the top concentration", "description": "Assay Provider: David M. Wilson, III, National Institute on Aging, NIH\nScreening Center PI: Austin, C.P.\nScreening Center: NIH Chemical Genomics Center [NCGC]\nThe apurinic/apyrimidinic endonuclease APE1 is the primary mammalian enzyme responsible for the removal of abasic (or AP) sites in DNA and functions centrally in the base excision DNA repair (BER) pathway. […] Thus, targeting APE1 could improve the efficacy of current treatment paradigms by promoting selective sensitization or protection of diseased and normal cells, respectively.\nInhibition of APE1 activity was screened by utilizing double-stranded short substrate containing tetrahydrofuran (THF) abasic site labeled with rhodamine-type fluorophore (TAMRA) at the 5'-end and with non-fluorescent Black Hole Quencher-2 (BHQ-2) at the opposing 3'-end. An increase in the fluorescence intensity due to incision of the abasic site by APE1 was used to measure the enzyme activity.\n1. Substrate: 50 nM final concentration of TAMRA/BHQ-2 substrate dispensed throughout the plate.\n2. Enzyme: […] nM APE1 final concentration in columns 1, 2, 5-48. Column 1 is neutral (100% activity)\n3. Control: Pintool transfer of control inhibitor NSC-13755 to column 2 of all assay plates. Two-fold, 16 pt dilution in duplicate to produce final concentrations in the […] uM - […] nM range.\n3. Buffer columns in columns 3 and 4 were used as negative control (no enzyme).\nThree uL of enzyme were dispensed to 1536-well Greiner black solid bottom plates. Compounds (23 nL) were transferred via Kalypsys pintool. The plates were incubated for 15 min at room temperature, and then 1 uL of substrate solution was added to start the reaction. The plates were immediately transferred into ViewLux High-throughput CCD imager (Perkin-Elmer) in order to measure the reaction progress in kinetic mode (three reads every 60 seconds) using 525 nm excitation and 598 nm emission fluorescence protocol. The fluorescence intensity difference between the third and the first time points was used to compute reaction progress.", "units": {"activity change, negative = inhibition": "%"}}
{"smiles": "NCCCNCCCCNCCCN", "activity change, negative = inhibition": 15.8}
{"smiles": "CC(C)Cn1c(=O)n(C)c(=O)c2[nH]cnc21", "activity change, negative = inhibition": -0.88}
{"smiles": "NOCC(=O)O", "activity change, negative = inhibition": 5.12}
{"smiles": "NCCCCN=C(N)N", "activity change, negative = inhibition": -3.78}
{"smiles": "CN(C)S(=O)(=O)c1ccc2c(c1)/C(=C/c1cc3c([nH]1)CCCC3)C(=O)N2", "activity change, negative = inhibition": -4.52}
{"smiles": "NC(Cc1cccc(-c2ccccc2CP(=O)(O)O)c1)C(=O)O", "note": "(stereo not given)", "activity change, negative = inhibition": -1.74}
{"smiles": "NCCCCN", "activity change, negative = inhibition": 4.76}
{"smiles": "O=C(O)c1cc(=O)cc(C(=O)O)[nH]1", "activity change, negative = inhibition": 11.4}
{"smiles": "NC(N)=N[C@@H](CCC(=O)O)C(=O)O", "activity change, negative = inhibition": -3.38}
{"smiles": "N[C@H](C(=O)O)[C@H](O)C(=O)O", "activity change, negative = inhibition": 4.57}
{"smiles": "CCCCCCCCCCCCCCSCC(=O)O", "activity change, negative = inhibition": 1.68}
{"smiles": "CC[N+](CC)(CC)CC(=O)Nc1c(C)cccc1C", "activity change, negative = inhibition": -4.59}
{"smiles": "CC(N)=O", "activity change, negative = inhibition": -0.222}
{"smiles": "NCCC1CCCC(CCN)N1", "note": "(stereo not given)", "activity change, negative = inhibition": 17.1}
{"smiles": "CC1CNCCN1S(=O)(=O)c1cccc2cnccc12", "note": "(stereo not given)", "activity change, negative = inhibition": 8.11}
{"smiles": "COc1cc(C(O)C(=O)O)ccc1O", "note": "(stereo not given)", "activity change, negative = inhibition": -7.22}
{"smiles": "O=C(N[C@@H](Cc1ccccc1)C(=O)CCl)OCc1ccccc1", "activity change, negative = inhibition": -8.39}
{"smiles": "NCC(O)C1CCCCCCC1", "note": "(stereo not given)", "activity change, negative = inhibition": -10.5}
{"smiles": "CSC(N)=NCCC[C@H](N)C(=O)O", "activity change, negative = inhibition": 3.33}
{"smiles": "CC(=O)[C@H]1CCC2C3CC=C4C[C@@H](OS(=O)(=O)O)CC[C@]4(C)C3CC[C@@]21C", "note": "(stereo not given in full)", "activity change, negative = inhibition": 2.35}
{"smiles": "COC1(C2=NCCN2)COc2ccccc2O1", "note": "(stereo not given)", "activity change, negative = inhibition": 3.38}
{"smiles": "NC1(C(=O)O)CC1", "activity change, negative = inhibition": 2.83}
{"smiles": "N=C(N)c1ccc(N)cc1", "activity change, negative = inhibition": 15.7}
{"smiles": "Nc1ccc(-c2nc3ccc(-c4nc5ccc(N)cc5[nH]4)cc3[nH]2)cc1", "Potency": "28.2 µM (active)"}
{"smiles": "COc1cc([C@@H]2c3cc4c(cc3[C@H](O)C3COC(=O)[C@@H]32)OCO4)cc(OC)c1OC", "note": "(stereo not given in full)", "activity change, negative = inhibition": 1.51}
{"smiles": "c1ccc(C2CN3CCSC3=N2)cc1", "note": "(stereo not given)", "activity change, negative = inhibition": 5.22}
{"smiles": "COc1ccccc1N1CCN(CCCCN2C(=O)c3ccccc3C2=O)CC1", "activity change, negative = inhibition": 4.12}
{"smiles": "CC(N)(Cc1ccc(O)cc1)C(=O)O", "note": "(stereo not given)", "activity change, negative = inhibition": -7.67}
{"smiles": "OC1(c2ccc(Cl)cc2)CCN(Cc2c[nH]c3ccccc23)CC1", "activity change, negative = inhibition": 0.226}
{"smiles": "c1ccc(CN2CCC3(CCCc4ccccc43)CC2)cc1", "activity change, negative = inhibition": 2.73}
{"smiles": "CCCCCCCCCCCCCCC[C@H](O)[C@H](N)CO", "activity change, negative = inhibition": -13.7}
{"smiles": "COc1ccc(C(=O)NCc2cccnc2)cc1C(=O)NCc1cccnc1", "activity change, negative = inhibition": -3.47}
{"smiles": "CCN(c1nc(N)c(C(=O)N=C(N)N)nc1Cl)C(C)C", "activity change, negative = inhibition": -6.61}
{"smiles": "CCCc1c(OCCCOc2ccc(OCC(=O)O)cc2)ccc(C(C)=O)c1O", "activity change, negative = inhibition": -3.23}
{"smiles": "N[C@@H](CS(=O)O)C(=O)O", "activity change, negative = inhibition": 4.27}
{"smiles": "O=C(O)c1cc2cc(F)ccc2[nH]1", "activity change, negative = inhibition": -1.92}
{"smiles": "O=c1[nH]c(=O)c2nc3ccccc3nc2[nH]1", "activity change, negative = inhibition": -2.42}
{"smiles": "CC1CCN(CC[C@H]2CCCN2S(=O)(=O)c2cccc(O)c2)CC1", "activity change, negative = inhibition": -5.52}
{"smiles": "CCCCCCCCCCCCCCCCCCOC[C@H](COP(=O)([O-])OCC[N+](C)(C)C)OC", "activity change, negative = inhibition": -10.2}
{"smiles": "Cn1c(=O)[nH]c2ncn(C)c2c1=O", "activity change, negative = inhibition": -2.31}
